Growth data for nine molecules are collected here from PubChem BioAssay (NCI).

Compounds without any hit were thinned out: in the full panel of roughly 83,000, 20% have a hit.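 Results are percent growth after 48 hours of single-concentration exposure. 100 means growth as in untreated cells, lower positive values show inhibition; negative values down to -100 show cell death.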 A number with no mark means an inactive call. Activity calls are given as the source filed them. Rule for the calls: active = growth percent below 10; inactive = the rest.

Common to all, as to test: NCI-60 one-dose screen, 48 h (100 = growth as untreated, 0 = no growth, -100 = all killed)
Details in all cases: 10 µM unless noted

Assay [1] deals with RPMI-8226 leukemia.
For assay [2], the system named is OVCAR-8 ovarian.
The test system of assay [3] is OVCAR-5 ovarian.
Assay [4] relates to OVCAR-4 ovarian.
For assay [5], the system named is SK-OV-3 ovarian.
In assay [6] the test system is IGROV1 ovarian.
The subject of assay [7] is OVCAR-3 ovarian.
Assay [8] concerns HS 578T breast.
Assay [9] relates to NCI/ADR-RES ovarian.
In assay [10] the test system is T-47D breast.
Assay [11] relates to BT-549 breast.
Assay [12] concerns MDA-MB-435 melanoma.
In assay [13] the test system is SW-620 colon.
The test system of assay [14] is MCF7 breast.
Assay [15] deals with HCT-116 colon.
Assay [16] deals with HCC-2998 colon.
Assay [17] concerns KM12 colon.

For the molecule `CCC[S@](=O)c1ccc2nc(NC(=O)OC)[nH]c2c1`, the growth is 96.4% in [1]; 84.9% in assay [2]; 101% in assay [3]; 104% in [4]; 74.5% in assay [5]; 97.1% in assay [6]. Further, the growth was 104% in assay [7]; 102% in assay [8]; 106% in assay [9]; 87.7% in [10]; 97.3% in assay [11]; 101% in assay [12]. Further, the growth was 93.4% in [13]; 92% in assay [14]; 84.4% in assay [15]; 105% in assay [16]; 103% in assay [17].
As for `O=c1nc(-c2ccccc2)c2cc(-c3ccc(N4CCCC4)nc3)ccc2[nH]1`, the growth in assay [1] was 71.6%; in assay [2], 89.2%; in assay [3] it was 98.7%; in [4] it was 85.3%; in assay [5], 80.6%; in [6], 66.1%. Besides, the growth is 44.7% in assay [7]; 67.8% in assay [8]; 63.9% in assay [9]; 62.3% in assay [10]; 64% in assay [11]; -1.96% (active) in assay [12]. The growth in assay [13] was 45.8%; in [14] it was 35.4%; in [15], 45.7%; in [16], 80.5%; in assay [17], 56.7%.
For the molecule `O=C1NC(SCc2ccc(F)cc2)=N/C1=C/c1cccc(OCc2ccc(Cl)cc2)c1`, the growth was 53.5% in assay [1]; 52.8% in assay [2]; 66.1% in assay [3]; -48.4% (active) in assay [4]; 55.4% in [5]; 26.6% in [6]. Moreover, the growth in assay [7] is 18.1%; in assay [8], 29.6%; in [9], 65.8%; in assay [10] it was 53.5%; in assay [11], 87.2%; in assay [12] it was 88.5%. In addition, the growth in assay [13] is 54.1%; in assay [14], 64.1%; in assay [15], -10.9% (active); in assay [16], 92.1%; in assay [17], 88.9%.
As to `C=C(C)[C@@H]1CC[C@]2(C(N)=O)CC[C@]3(C)[C@H](CC[C@@H]4[C@@]5(C)CCCNC(C)(C)[C@@H]5CC[C@]43C)[C@@H]12`, the growth was 13.5% in [1]; 82.1% in assay [2]; 82.9% in assay [3]; 83.6% in assay [4]; 87.5% in assay [5]; 84.2% in assay [6]. The growth in [7] was 88.8%; in assay [8], 74.9%; in assay [9], 84.6%; in [10], 55.9%; in assay [11], 85.2%; in [12] it was 78.7%. Besides, the growth in assay [13] is 75.5%; in assay [14], 45.3%; in assay [15], 55.8%; in [16], 98.2%; in assay [17] it was 79.8%.
In the case of `CN(CCC#N)C(=O)Nc1ccccc1`, the growth in assay [1] was 107%; in assay [2], 102%; in [3], 111%; in [4] it was 104%; in assay [5], 100%; in assay [6], 106%. In addition, the growth in assay [7] was 108%; in assay [8], 105%; in [9], 102%; in assay [10], 97.2%; in assay [11], 102%; in assay [12], 107%. Besides, the growth was 103% in assay [13]; 100% in assay [14]; 109% in [15]; 108% in assay [16]; 104% in [17].
As to `S=C(Nc1ccc(Cl)cc1)c1ccccn1`, the growth is 96.8% in assay [1]; 92.7% in assay [2]; 102% in assay [3]; 96.9% in assay [4]; 94.3% in assay [5]; 93.3% in [6]. Further, the growth is 109% in assay [7]; 95.9% in [8]; 96.6% in assay [9]; 79.2% in [10]; 94.5% in assay [11]; 106% in assay [12]. Also, the growth in assay [13] was 100%; in assay [14], 81.4%; in assay [15] it was 89.7%; in assay [16], 110%; in assay [17] it was 100%.
Take `S=C(Nc1ccccc1)c1ccccn1`: the growth is 56.5% in assay [1]; 91.2% in assay [2]; 88.9% in [3]; 100% in [4]; 90.9% in assay [5]; 1.38% (active) in assay [6]. For the same molecule, the growth was 67.7% in assay [7]; 101% in assay [8]; 93.1% in assay [9]; 96.6% in assay [10]; 90.5% in assay [11]; 103% in [12]. In addition, the growth in [13] was 89.6%; in assay [14] it was 77.5%; in [15] it was 92.5%; in assay [16], 98.7%; in [17], 99.8%.
On to `O=CN1N=C(c2ccc3c(c2)OCO3)CC1c1cccc(Nc2ccnc3cc(C(F)(F)F)ccc23)c1` (stereo not drawn), for which the growth is 40.2% in [1]; 83.8% in assay [2]; 97.7% in assay [3]; 69.6% in assay [4]; 77.4% in assay [5]; 91.8% in [6]. Besides, the growth in assay [7] is 67.4%; in [8] it was 96.1%; in [9], 76.8%; in [10], 45.8%; in assay [11], 75%; in assay [12], 40.6%. Besides, the growth in [13] is 95.1%; in [14], 68.2%; in assay [15] it was 74.5%; in [16] it was 93.6%; in assay [17], 66.6%.
For the molecule `O=C1Nc2ccc(Br)cc2/C1=N\N=C/c1cn(Cc2ccccc2)c2ccccc12`, the growth was 95.9% in assay [1]; 96.1% in assay [2]; 28.3% in assay [3]; 84.3% in assay [4]; 76.2% in assay [5]; 80.7% in assay [6]. For the same molecule, the growth in [7] was 109%; in assay [8], 80.9%; in [9] it was 99.5%; in [10] it was 89.6%; in assay [11], 105%; in assay [12], 105%. In addition, the growth was 99% in [13]; 83.2% in [14]; 93.7% in assay [15]; 106% in [16]; 96.2% in [17].
